In PubChem BioAssay AID1159580 (chemical genetic matrix, 2015):
Out of some 5,500 compounds screened, about 2,000 (36%) were called active. Not shown: some 18% with an inconclusive outcome. Rule as the data show it: active = normalized growth mostly below about 0.91 (no sharp cut-off); inconclusive = no clear call, values can overlap the other calls; inactive = mostly above about 0.92. The list shows a part of the results.

Experiment: chemical genetic growth profiling, strain panel (AID 1159580);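 also: tested at 20 µM; growth read once vehicle control cultures reached saturation at 30 °C; 1 = growth at the plate median or of vehicle wells; lower values mean less growth of the strain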
Details: growth OD

Measured: normalized growth

COC[C@]12CN(C=O)C3[C@@H]4[C@H](OC)C1[C@]3(C1CC3(O)C(OC)C(O)C4(OC(C)=O)C1C3OC(=O)c1ccccc1)[C@@H](OC)C[C@H]2O (stereo not given in full)
inactive: S. cerevisiae deletion strains, locus YJR066W, strain TOR1, active compounds read low 0.991 | S. cerevisiae deletion strains, locus YJR075W, strain HOC1, active compounds read low 1.02 | S. cerevisiae deletion strains, locus YKL009W, strain mrt4, active compounds read low 0.991 | S. cerevisiae deletion strains, locus YKL068W, active compounds read low 1 | S. cerevisiae deletion strains, locus YKL085W, strain MDH1 (second series), active compounds read low 1.01 | S. cerevisiae deletion strains, locus YKL085W, strain MDH1, active compounds read low 1.01 | S. cerevisiae deletion strains, locus YKL160W, strain elf1, active compounds read low 1.01 | S. cerevisiae deletion strains, locus YKR001C, strain vps1, active compounds read low 1.02 | S. cerevisiae deletion strains, locus YKR026C, strain gcn3, active compounds read low 1.02 | S. cerevisiae deletion strains, locus YKR091W, strain srl3, active compounds read low 1.01 | S. cerevisiae deletion strains, locus YLL001W, strain dnm1, active compounds read low 1.01 | S. cerevisiae deletion strains, locus YLL026W, active compounds read low 1.01 | S. cerevisiae deletion strains, locus YLL041C, strain sdh2, active compounds read low 1.01 | S. cerevisiae deletion strains, locus YLR027C, strain aat2, active compounds read low 1 | S. cerevisiae deletion strains, locus YLR039C, strain RIC1, active compounds read low 1.06 | S. cerevisiae deletion strains, locus YLR058C, strain SHM2, active compounds read low 1.02 | S. cerevisiae deletion strains, locus YLR102C, strain apc9, active compounds read low 1.01 | S. cerevisiae deletion strains, locus YLR113W, strain HOG1, active compounds read low 0.972 | S. cerevisiae deletion strains, locus YLR221C, strain rsa3, active compounds read low 1.01 | S. cerevisiae deletion strains, locus YLR258W, strain gsy2, active compounds read low 1.02 | S. cerevisiae deletion strains, locus YLR262C, strain YPT6 (second series), active compounds read low 0.995 | S. cerevisiae deletion strains, locus YLR262C, strain YPT6, active compounds read low 1.04 | S. cerevisiae deletion strains, locus YLR268W, strain sec22, active compounds read low 0.992 | S. cerevisiae deletion strains, locus YLR320W, strain mms22, active compounds read low 1.03 | S. cerevisiae deletion strains, locus YLR342W, strain FKS1 (second series), active compounds read low 1.01 | S. cerevisiae deletion strains, locus YLR342W, strain FKS1, active compounds read low 1.03 | S. cerevisiae deletion strains, locus YLR357W, strain rsc2, active compounds read low 1.01 | S. cerevisiae deletion strains, locus YLR370C, strain arc18, active compounds read low 1.01 | S. cerevisiae deletion strains, locus YLR371W, strain rom2, active compounds read low 0.995 | S. cerevisiae deletion strains, locus YLR384C, strain iki3, active compounds read low 1.01 | S. cerevisiae deletion strains, locus YLR418C, strain cdc73, active compounds read low 1.05 | S. cerevisiae deletion strains, locus YML016C, strain PPZ1, active compounds read low 0.999 | S. cerevisiae deletion strains, locus YML032C, strain rad52, active compounds read low 0.995 | S. cerevisiae deletion strains, locus YML120C, strain ndi1, active compounds read low 1.01 | S. cerevisiae deletion strains, locus YML124C, strain tub3, active compounds read low 1.01 | S. cerevisiae deletion strains, locus YMR058W, strain fet3, active compounds read low 1.01 | S. cerevisiae deletion strains, locus YMR078C, strain ctf18, active compounds read low 1.01 | S. cerevisiae deletion strains, locus YMR125W, strain sto1, active compounds read low 1.01 | S. cerevisiae deletion strains, locus YMR129W, active compounds read low 1.01 | S. cerevisiae deletion strains, locus YMR205C, strain PFK2, active compounds read low 1.01 | S. cerevisiae deletion strains, locus YMR223W, strain ubp8, active compounds read low 1.01 | S. cerevisiae deletion strains, locus YMR231W, strain pep5, active compounds read low 1 | S. cerevisiae deletion strains, locus YMR307W, strain GAS1, active compounds read low 1.02 | S. cerevisiae deletion strains, locus YNL067W, strain RPL9B, active compounds read low 1.03 | S. cerevisiae deletion strains, locus YNL071W, strain lat1, active compounds read low 1 | S. cerevisiae deletion strains, locus YNL183C, strain NPR1, active compounds read low 0.987 | S. cerevisiae deletion strains, locus YNL209W, strain ssb2, active compounds read low 1 | S. cerevisiae deletion strains, locus YNL233W, strain BNI4, active compounds read low 1.01 | S. cerevisiae deletion strains, locus YNL248C, strain rpa49, active compounds read low 1.02 | S. cerevisiae deletion strains, locus YNL250W, strain rad50, active compounds read low 1.04 | S. cerevisiae deletion strains, locus YNL271C, strain bni1, active compounds read low 1.02 | S. cerevisiae deletion strains, locus YNL298W, strain CLA4, active compounds read low 1.02 | S. cerevisiae deletion strains, locus YNL307C, strain MCK1, active compounds read low 1.01 | S. cerevisiae deletion strains, locus YNL322C, strain KRE1 (second series), active compounds read low 1.02 | S. cerevisiae deletion strains, locus YNR049C, strain mso1, active compounds read low 1.01 | S. cerevisiae deletion strains, locus YNR052C, strain pop2, active compounds read low 1.01 | S. cerevisiae deletion strains, locus YOL006C, strain TOP1, active compounds read low 1.03 | S. cerevisiae deletion strains, locus YOL012C, strain htz1 0.737 | S. cerevisiae deletion strains, locus YOL147C, strain pex11, active compounds read low 1 | S. cerevisiae deletion strains, locus YOR001W, strain rrp6, active compounds read low 1.02 | S. cerevisiae deletion strains, locus YOR061W, strain CKA2, active compounds read low 1.01 | S. cerevisiae deletion strains, locus YOR069W, strain VPS5, active compounds read low 1.01 | S. cerevisiae deletion strains, locus YOR070C, strain gyp1, active compounds read low 1 | S. cerevisiae deletion strains, locus YOR080W, strain dia2, active compounds read low 1.01 | S. cerevisiae deletion strains, locus YOR083W, strain WHI5, active compounds read low 1.01 | S. cerevisiae deletion strains, locus YOR106W, strain vam3, active compounds read low 1 | S. cerevisiae deletion strains, locus YOR136W, strain idh2, active compounds read low 1.01 | S. cerevisiae deletion strains, locus YOR144C, strain elg1, active compounds read low 1.01 | S. cerevisiae deletion strains, locus YOR184W, strain ser1, active compounds read low 1.01 | S. cerevisiae deletion strains, locus YOR231W, strain MKK1, active compounds read low 1.01 | S. cerevisiae deletion strains, locus YOR265W, strain rbl2, active compounds read low 1 | S. cerevisiae deletion strains, locus YOR270C, strain vph1, active compounds read low 1.03 | S. cerevisiae deletion strains, locus YOR290C, strain snf2, active compounds read low 1.02 | S. cerevisiae deletion strains, locus YOR316C, strain cot1, active compounds read low 1.01 | S. cerevisiae deletion strains, locus YPL051W, strain arl3, active compounds read low 1.01 | S. cerevisiae deletion strains, locus YPL078C, strain atp4, active compounds read low 1.01 | S. cerevisiae deletion strains, locus YPL106C, strain sse1, active compounds read low 0.999 | S. cerevisiae deletion strains, locus YPL240C, strain hsp82, active compounds read low 1.01 | S. cerevisiae deletion strains, locus YPL256C, strain CLN2, active compounds read low 1.08 | S. cerevisiae deletion strains, locus YPR119W, strain clb2, active compounds read low 1 | S. cerevisiae deletion strains, locus YPR141C, strain kar3, active compounds read low 0.998 | S. cerevisiae deletion strains, locus YPR163C, strain tif3, active compounds read low 1.01 | S. cerevisiae deletion strains, locus YPR167C, strain met16, active compounds read low 1.01 | S. cerevisiae deletion strains, strain wtn01, active compounds read low 0.99 | S. cerevisiae strains, strain wild type, active compounds read low 1.02
